# Bioassay records deposited in PubChem BioAssay by The Scripps Research Institute Molecular Screening Center.
# Sampled rows, rich in hits. Any-hit rate of the full collection: about 2.3%.
# CHO-K1 Ca ag – counter-screen for M1 agonists: effect in parental CHO-K1 cells; activation, % at 3 µM; 360,000 compounds, 0.48% hits; Fluo-8 calcium fluorescence; scaled to maximal ATP response, vehicle zero; in the data active = activation above about 15%;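 note: untransfected CHO-K1 host cells lacking M1 receptor as counterscreen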
# M1 PAM – human CHRM1 positive allosteric modulation; activation, % at 3 µM; 360,000 compounds, 0.088% hits; P11229; CHO-K1 hM1, Fluo-8 calcium fluorescence, ACh EC20; 0% = ACh EC20, 100% = maximal ACh; in the data active = activation above about 19%, passing the limit was not always enough
# Target sequence (P11229 whole entry, looked up): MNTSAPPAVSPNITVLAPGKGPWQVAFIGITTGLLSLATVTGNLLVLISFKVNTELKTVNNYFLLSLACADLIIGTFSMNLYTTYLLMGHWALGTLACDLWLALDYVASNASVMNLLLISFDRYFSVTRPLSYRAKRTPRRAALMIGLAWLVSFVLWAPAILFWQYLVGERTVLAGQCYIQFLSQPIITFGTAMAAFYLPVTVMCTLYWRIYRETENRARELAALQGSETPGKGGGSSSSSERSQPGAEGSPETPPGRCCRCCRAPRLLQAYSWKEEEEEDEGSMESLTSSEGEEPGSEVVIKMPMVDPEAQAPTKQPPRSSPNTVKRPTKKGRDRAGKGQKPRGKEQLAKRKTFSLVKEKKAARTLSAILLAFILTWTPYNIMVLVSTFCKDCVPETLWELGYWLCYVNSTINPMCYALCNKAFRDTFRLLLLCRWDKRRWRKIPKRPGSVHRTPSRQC
# CHO-K1 Ca antag – M1 antagonist counterscreen hit in parental CHO-K1 cells; ATP-induced calcium, Fluo-8 fluorescence; inhibition, % at 3 µM; 360,000 compounds, 0.6% hits;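 active = inhibition above a per-plate cutoff, the plate's mean sample inhibition plus 3 SD, cut at about 24% in these data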;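 note: 0% = DMSO plus EC80 ATP and 100% = DMSO alone without ATP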
# M1 antag – blocks human M1 muscarinic receptor; CHO-K1 hM1, Fluo-8 calcium fluorescence, ACh EC80 antagonist; P11229; inhibition, % at 3 µM; 360,000 compounds, 1.3% hits;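 active = percent inhibition above its own plate's cutoff, namely the mean of that plate's compound wells plus 3 SD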;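 note: peak over basal fluorescence ratio during 140 s after agonist addition; 0% = ACh EC80 plus DMSO and 100% = DMSO alone without agonist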
# CHO-K1 Ca PAM – nonselective activator or artifact in parental CHO-K1 calcium assay | ATP EC20, Fluo-8 calcium fluorescence; 0% at ATP EC20, 100% at ATP max | 360,000 compounds, 0.02% hits | activation, % at 3 µM | AID 602247;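 active = activation above the run cutoff, the mean activation of all test compounds plus 3 SD, cut at about 40% in these data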;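 note: peak over basal fluorescence ratio in a 140 s read after ATP addition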
# CHRM1 agonist – agonists of human M1 muscarinic receptor. P11229. CHO-K1 hM1, Fluo-8 calcium fluorescence, agonist mode; 0% DMSO, 100% acetylcholine EC100. activation, % at 3 µM. 360,000 compounds, 0.33% hits;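 active = activation above the run's mean compound activation plus 3 SD, cut at about 16% in these data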;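 note: peak over basal fluorescence ratio within a 140 s kinetic read after compound addition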
# Starred values were filed as active, the others as inactive; . = no result given.
SMILES,CHO-K1 Ca ag,M1 PAM,CHO-K1 Ca antag,M1 antag,CHO-K1 Ca PAM,CHRM1 agonist
O=S(=O)(c1ccc2ccccc2c1)N1CCN(C(=S)Nc2ccccc2F)CC1,1,3,-9,-3,12,-3
Cc1ccc(C(c2sc3nc(C)nn3c2O)N2CCN(CCO)CC2)cc1 (stereo unspecified),1,6,-2,-8,12,-4
COc1ccc(Nc2c3ccccc3nc3ccccc23)cc1,16*,2,9,-9,13,-8
Cc1cc(C)n(CC(=O)c2cccc([N+](=O)[O-])c2)n1,17*,9,0,-10,9,-6
O=C(NCC(=O)N1CCN(c2ccccc2)CC1)c1ccc(Cl)cc1,0,3,1,69*,-8,-2
COc1ccc(C(=O)NCC(=O)N2CCN(c3ccccc3)CC2)cc1,1,12,-17,-15,11,0
CCOC(=O)C1CCCN(C(=O)CCn2nc(-c3ccccc3)ccc2=O)C1 (stereo unspecified),0,-4,24*,2,-11,11
Cc1ccc(C(C)C)c(OCCNCCc2ccccc2)c1,15,-21,-4,30*,28,-1
CN(C)/C=N/c1nc2nccc(-c3cccc(Cl)c3)n2n1,21*,1,6,0,9,-12
COC(=O)C[C@H]1C[C@H]2c3cc(NC(=O)C4CCC4)ccc3O[C@H]2[C@H](CO)O1,0,3,1,-7,-3,1
O=C1CCCN1c1ccc(S(=O)(=O)NCCOc2ccccc2)cc1,3,-3,18,7,-8,3
COc1cccc(CN2CCC(C(=O)NC(C)c3cccc4ccccc34)CC2)c1 (stereo unspecified),5,1,6,1,-4,5
O=C(NCc1ccco1)c1ccccc1NS(=O)(=O)c1ccc(Br)s1,8,-1,24*,-2,0,1
CCc1ccc(CN2CCC(Oc3ccc(C(=O)N4CCCCC4)cc3)CC2)cc1,4,-21,-8,42*,2,-5
Cc1ccc(S(=O)(=O)CC2CSc3nnc(C)c(=O)n32)cc1 (stereo unspecified),1,11,-17,-24,20,-3
Cc1c(C(C)NC(=O)c2cc(COc3cccc4cnccc34)on2)cnn1C (stereo unspecified),16*,-8,5,7,-12,1
CCn1c(NCc2ccco2)nc2ccccc21,2,7,-6,-9,11,-7
O=C(O)CCCC(=O)Nc1ccn(-c2ccccc2)n1,0,5,-1,-23,13,-2
Cc1ccc(S(=O)(=O)N2CCCCC2)cc1NC(=O)COC(=O)CN1C(=O)NC2(CC(C)CC(C)(C)C2)C1=O (stereo unspecified),6,8,3,2,23,-2
CCOC(=O)c1ccc(N2CCN(c3ccccc3F)CC2)c(NC(=O)Nc2cccc(OC)c2)c1,6,-12,41*,32*,-5,1
O=C(NCc1ccc(F)cc1)Nc1ccc(Cl)cc1,12,4,-1,2,-5,0
COC(=O)C1CCN(C(c2ccc(OC)c(OC)c2)c2sc3nc(C)nn3c2O)CC1 (stereo unspecified),5,-8,8,36*,20,1
C[N+]1(CC(=O)Nc2ccccc2Cl)CCN(C(=O)c2cccs2)CC1,0,-12,-19,33*,16,-5
Cc1ccc(F)c(S(=O)(=O)NC(=O)C2(C)CCN2C(=O)Cc2cccs2)c1 (stereo unspecified),0,1,0,-5,-3,-1
O=C1CSC(c2ccc([N+](=O)[O-])cc2)N1CCN1CCCCC1 (stereo unspecified),1,3,-21,-8,12,19*
SMILES,CHO-K1 Ca ag,M1 PAM,CHO-K1 Ca antag,M1 antag,CHO-K1 Ca PAM,CHRM1 agonist
Cc1c(NC(=O)C(C)OC(=O)Cc2ccc(F)cc2)c(=O)n(-c2ccccc2)n1C (stereo unspecified),0,-14,25*,38*,-17,-1
O=C(NC1CCCCC1)C1c2ccccc2OCC(=O)N1Cc1ccc2c(c1)OCO2 (stereo unspecified),1,.,-16,.,18,.
Nc1cc(=O)[nH]n1C1CCN(c2ccccc2)CC1,-1,3,26*,-5,-5,0
C=CCSc1nc2sc(C)c(C)c2c(=O)[nH]1,0,-20,2,39*,-1,-10
Cc1ccc(NC(=O)COC(=O)c2ccccc2F)cc1S(=O)(=O)N1CCCCC1,7,-8,-10,9,-13,0
COCCNC(=O)C1CCCN(C(=O)COCc2ccccc2)CC1 (stereo unspecified),0,0,-4,-2,6,0
COc1cc(OC)cc(-c2noc([C@H]3C[C@H](O)[C@@H](CO)O3)n2)c1,0,5,-5,-7,7,-2
CCCNC(=O)C1(C)CCCN(Cc2ccc(C(F)(F)F)cc2)C1 (stereo unspecified),-1,17,2,-27,-4,-9
COc1ccc2nc(C)cc(SCC(NC(C)=O)C(=O)OC(C)C)c2c1 (stereo unspecified),1,-7,26*,11,-25,-4
CN1CCN(CC#CCC(O)(c2ccccc2)C2CCCC2)CC1 (stereo unspecified),0,-17,17,34*,-6,-6
COc1ccc(-c2nc3ccc(Cl)cn3c2CC(C)(C)C)cc1OC,1,-5,-22,-16,13,-6
CCC(c1nnnn1Cc1ccc(OC)cc1)N1CCN(c2ccc(OC)cc2)CC1 (stereo unspecified),0,6,25*,-4,-15,-2
COC(=O)[C@]1(Cc2ccccc2)N[C@H](CN(C)C(=O)c2ccc(F)cc2)[C@@H]2C(=O)N(C)C(=O)[C@@H]21,1,27*,-14,-23,6,4
CCNC(=O)C1(c2ccccc2)CCCC1,0,10,-16,-12,15,0
COCCNC(=O)C1(C)CCCN(Cc2cn(C)c3ccccc23)C1 (stereo unspecified),0,9,-19,-21,31,-6
